Results reported in PubChem BioAssay AID463173 (ICCB-Longwood Screening Facility, Harvard Medical School, 2010).
Out of some 52,000 compounds screened, about 4,300 (8.3%) were called active. No stated cut-off is given here; in the data, active means survival mostly below about 52% (no sharp cut-off); inactive means mostly above about 56%. Only a selection was taken, and actives are over-represented in it overall.

Test system: DeltatarO mutant
Experiment: S. aureus survival, RN4220 and DeltatarO strains – OD600, teichoic acid synthesis inhibitors, primary screen (AID 463173)
Conditions: S. aureus RN4220 wild type/DeltatarO growth, OD600, 18 h, stronger effect = lower value, screened at 18.75 µg/mL (by protocol)

Row | Compound | survival
1 | CC1=C(C(=O)Nc2ccccc2)C(c2ccccc2Cl)n2ncc(C(=O)Nc3cccc(C)c3)c2N1 (centres undefined) | 88% (inactive)
2 | CC(=O)N1CCCc2ccc(NS(=O)(=O)c3cccc(Cl)c3)cc21 | 80% (inactive)
3 | Cc1nn(-c2ccccc2)c2sc(C(=O)N(CC(=O)NC3CCCC3)C3CC3)cc12 | 78% (inactive)
4 | COc1cccc(CNCc2cccn2-c2nnc(N3CCN(c4ccccc4)CC3)s2)c1 | 79% (inactive)
5 | Cc1c(-c2cccc(NC(=O)Nc3ccc(Cl)cc3)c2)nc2ncccn12 | -2% (active)
6 | Cn1nnc2c(NCc3ccccc3)ncnc21 | 32% (active)
7 | Cc1ccc(CNC(=O)Nc2cc(C(=O)NCc3ccc(C(C)C)cc3)ccc2N2CCCC2)cc1 | 79% (inactive)
8 | Cc1ccc(-c2nc3sc(CCNC(=O)c4ccc(F)c(F)c4)c(C)n3n2)cc1 | 76% (inactive)
9 | Cc1cccc(CS(=O)(=O)Cc2ccc(C(=O)NCc3ccccc3)o2)c1 | 124% (inactive)
10 | Cc1cccc(CC(=O)N2CC(=O)Nc3ccc(C)cc3C2c2ccc(F)cc2)c1 (centres undefined) | 50% (inactive)
11 | COc1ccc(CNc2ncnc3c2c(-c2ccccc2)cn3-c2cccc(C)c2)cc1 | 67% (inactive)
12 | CC(C)CCNC(=O)C1CCN(C(=O)c2cc3sccc3n2Cc2ccc(Cl)cc2)CC1 | 40% (active)
13 | Cc1ccccc1C(=O)NCc1nc(-c2ccc(Cl)cc2)no1 | 47% (active)
14 | COCCc1nn2c(=O)cc(COC(=O)c3ccccc3C)nc2s1 | -5% (active)
15 | CCN(c1ccc(C)cc1)S(=O)(=O)c1nnc(NC(=O)C2CCCCC2)s1 | 109% (inactive)
16 | COc1ccc(OC)c(C2C(C(N)=O)=C(C)Nc3nc(-c4cccc(Cl)c4)nn32)c1 (centres undefined) | 113% (inactive)
17 | Cc1nc2ccn(Cc3cccs3)c(=O)c2cc1C(=O)Nc1ccccc1 | 84% (inactive)
18 | Cc1cccc(N2CCN(Cc3nnc(-c4ccccc4C)o3)CC2C)c1 (centres undefined) | 33% (active)
19 | CCCOc1ccc(-c2nc(SCC(=O)c3ccc(Cl)cc3)n[nH]2)cc1 | 187% (inactive)
20 | COc1ccc(OC)c(C(=O)CN2C(=O)N(c3ccc(C)cc3)S(=O)(=O)c3ccccc32)c1 | 89% (inactive)
21 | Cc1ccc(-c2nnc(SCc3ccccc3C#N)o2)cc1 | 69% (inactive)
22 | Cc1ccc(NC(=O)C2=CC(c3cccs3)=NS(=O)(=O)N2C)cc1 | 83% (inactive)
23 | CN(Cc1ccccc1)C(=O)CSc1nnc(-c2cccc(Cl)c2)o1 | 85% (inactive)

Row | Compound | survival
24 | Cc1ccc(-n2ncc3c(NCc4ccccc4)ncnc32)cc1Cl | -4% (active)
25 | Cc1ccc2nc(Cl)c3cc(C(=O)NCCCN4CCC(C)CC4)sc3c2c1 | 125% (inactive)
26 | CCc1cccc(NC(=O)Cn2c(=O)n(CC(=O)NCCc3ccccc3)c(=O)c3ccccc32)c1 | 102% (inactive)
27 | O=C(Cn1c(-c2cccs2)cc2cc(F)ccc21)NCCc1ccc(Cl)cc1 | 91% (inactive)
28 | CCc1nn(CC(=O)NCc2ccco2)c(=O)c2cc3cc(F)ccc3n12 | 104% (inactive)
29 | CCOc1ccc(CCNC(=O)CCn2c(=O)c3cccn3c3ccc(F)cc32)cc1 | 50% (inactive)
30 | CCOC(=O)c1cc2c(=O)n3ccccc3nc2n(Cc2ccco2)c1=NC(=O)c1cccc(C)c1 | 33% (active)
31 | COc1ccc(NC(=O)C2CCCN(S(=O)(=O)c3cccs3)C2)cc1 (centres undefined) | 96% (inactive)
32 | Fc1cc(Br)ccc1Nc1c2c(nc3nc(-c4cccs4)nn13)CCCC2 | 8% (active)
33 | O=C(OC(C(=O)NC1CCCC1)c1cccnc1)C1=Cc2ccccc2OC1 (centres undefined) | 96% (inactive)
34 | Cc1cc(=O)n2c(C(=O)Nc3ccc(Br)cc3)c(C(=O)Nc3ccccc3)sc2n1 | 62% (inactive)
35 | CN(C)c1ccc(C(CNS(=O)(=O)c2ccc(F)cc2)N2CCOCC2)cc1 (centres undefined) | 92% (inactive)
36 | Cc1ccccc1-c1noc(-c2nnn(-c3ccccc3C)c2N)n1 | 94% (inactive)
37 | CCOc1ccc2c(c1)c(=O)c(S(=O)(=O)c1ccc(C)cc1)cn2CC(=O)Nc1ccc(C)cc1 | 66% (inactive)
38 | Cc1ccc(OCC(=O)Nc2ccc(-c3nc4ccccc4o3)cc2)c(C)c1 | 63% (inactive)
39 | COc1ccc(C)cc1Nc1nc2ccccc2c2nnc(C)n12 | 135% (inactive)
40 | CCOC(=O)CSc1nc2sc3c(c2c(=O)n1Cc1ccccc1)CC(C(C)C)OC3 (centres undefined) | 74% (inactive)
41 | COC(=O)C1(C)NC(c2ccccc2C)C2C(=O)N(C)C(=O)C21 (centres undefined) | 54% (active)
42 | COc1ccc(Nc2nnc(-c3cc4cc(Cl)ccc4oc3=O)s2)cc1 | 81% (inactive)
43 | CCCCNC(=O)CSc1nc2nc(C)c(Cc3c(F)cccc3Cl)c(C)n2n1 | 31% (active)
44 | CCSc1ncc(Cl)c(C(=O)N(Cc2ccc(N(C)C)cc2)Cc2ccco2)n1 | 104% (inactive)
45 | CCc1cccc(NC(=O)CCc2c(C)nc3c(c2C)c(=O)n(C)c(=O)n3C)c1 | 93% (inactive)
46 | COc1ccc(N(C(=O)/C=C\C(=O)Nc2ccc(Cl)cc2)C(C(=O)NCc2ccco2)c2ccc(C)cc2)cc1 (centres undefined) | 115% (inactive)

Row | Compound | survival
47 | COC(=O)Cn1c(CN2CCN(c3ccc(OC)cc3)CC2)nc2c1c(=O)[nH]c(=O)n2C | 88% (inactive)
48 | O=C1CCCC/C1=N\Nc1ccc(N2CCCCC2)cc1 | 90% (inactive)
49 | COc1ccc(CCNC(=O)CCn2c(=O)c3ccccc3n(Cc3ccccc3F)c2=O)cc1OC | 93% (active)
50 | Cc1c(Cl)ccc2sc(N3CCN(C(=O)CCS(=O)(=O)c4ccc(F)cc4)CC3)nc12 | 0% (active)
51 | CC(Sc1nc(-c2ccccc2)cc(C(F)(F)F)n1)C(=O)NN1CCCCC1 (centres undefined) | 72% (inactive)
52 | COc1ccc(C(=O)CN2CCC(N3CCCCC3)CC2)cc1 | 92% (inactive)
53 | CCc1ccccc1N=C1SCC(=O)N1C | 88% (inactive)
54 | CC(C)Oc1ccc(CNC(=O)c2ccc(CS(=O)c3cccc(Cl)c3)o2)cc1 (centres undefined) | 52% (active)
55 | O=C(CCNS(=O)(=O)c1cccc2nsnc12)Nc1ccc(F)cc1 | 56% (inactive)
56 | COc1ccc(-c2nc3c(C#N)c[nH]n3c2NC2CCCC2)c(OC)c1 | 65% (inactive)
57 | COc1ccc(C(C(=O)NCc2ccccc2)N(C(=O)Cn2nnc3ccccc32)c2cccc(OC)c2)cc1 (centres undefined) | 50% (inactive)
58 | CCOc1cc(CNc2ccc(C(=O)O)cc2)ccc1OCc1ccccc1 | 47% (active)
59 | CCc1ccc(NC(=O)CSC2=Nc3ccccc3C3=NC(CC(=O)NC4CCCCC4)C(=O)N23)cc1 (centres undefined) | 86% (inactive)
60 | CCn1cc(C(=O)OCC(=O)Nc2cc(Cl)ccc2C)c(=O)c2ccc(C)nc21 | 74% (inactive)
61 | Cc1nn(CCC(=O)Nc2cccc(C#N)c2)c(C)c1S(=O)(=O)N1CCCCC1 | 88% (inactive)
62 | Cc1ccccc1Nc1sc(C(=O)c2ccc3c(c2)OCO3)c(N)c1S(=O)(=O)c1ccccc1 | 78% (inactive)
63 | CCC(=O)/C=C1/Sc2ccc(C)cc2N1CC | 97% (inactive)
64 | COc1ccc(-c2nc3ccccc3s2)cc1NC(=O)c1ccccc1OC | 77% (inactive)
65 | CCOC(=O)c1cnc2c(C)c(Cl)ccc2c1Nc1ccc(C)cc1C | 142% (inactive)
66 | COc1ccc(NC(=O)Cn2c(=O)n(CCCC(=O)NCCc3ccc(C)cc3)c(=O)c3ccccc32)cc1Cl | 97% (inactive)
67 | COc1ccc(CCNC(=O)c2csc3c2CCCCC3)c(OC)c1 | 66% (inactive)
68 | COc1ccc(CCNC(=O)c2cc3sccc3n2Cc2ccc(Cl)cc2)cc1OC | 88% (inactive)
69 | O=S(=O)(c1cccc(Cl)c1)c1nnn2c1nc(NC1CCCCCC1)c1sccc12 | 106% (inactive)

Row | Compound | survival
70 | CCOC(=O)c1ccc(NC(=O)CCc2c(C)nc3c(c(C)nn3C)c2C)cc1 | 93% (inactive)
71 | COc1ccc(N(CC(=O)NCCc2ccc(C)cc2)S(=O)(=O)c2c(C)nn(C)c2C)cc1 | 71% (inactive)
72 | CCOc1ccc(-c2nnc(SCC(=O)Oc3ccccc3)o2)cc1 | 71% (inactive)
73 | O=C(CSc1nc(-c2ccccc2F)nc2cc(=O)[nH]n12)Nc1cccc(C(F)(F)F)c1 | 69% (inactive)
74 | COc1cc(NC(=O)C2CCN(c3cnccn3)CC2)cc(OC)c1 | 79% (inactive)
75 | CCOC(=O)COc1cc(C)c(Cl)cc1C(=O)c1ccn2nc(-c3ccc(OC)cc3)cc2n1 | 92% (inactive)
76 | COc1cc(OC)cc(-c2nc3nc(C)c(CCC(=O)Nc4ccc(Cl)cc4)c(C)n3n2)c1 | 65% (inactive)
77 | Fc1cccc(-c2nnn3c2nc(NC2CCCCC2)c2ccccc23)c1 | 59% (inactive)
78 | O=S(=O)(Nc1cccc(-c2ccc(N3CCCC3)nn2)c1)c1ccc(F)c(C(F)(F)F)c1 | 71% (inactive)
79 | COc1ccccc1C(=O)N(c1ccc(C)cc1)S(=O)(=O)c1ccc(Cl)cc1 | 74% (inactive)
80 | Cc1ccccc1NC(=O)NCCc1c[nH]c2ccccc12 | 47% (inactive)
81 | COc1ccc(S(=O)(=O)NCCc2nnc3ccc(SCC(=O)Nc4ccc(C(F)(F)F)cc4)nn23)cc1 | 81% (inactive)
82 | CC1CCc2onc(C(=O)N3CCN(c4cccc(C(F)(F)F)c4)CC3)c2C1 (centres undefined) | 37% (active)
83 | COc1ccc(OC)c(CCNC(=O)CCn2c(=O)c3cccn3c3cccnc32)c1 | 84% (inactive)
84 | Cc1ccc(CNC(=O)CN2C(=O)CCn3nc(-c4ccccc4)cc32)cc1 | 72% (inactive)
85 | CCC(=O)Nc1ccc2nc3c(=O)n(C)c(=O)n(C)c3nc2c1 | 66% (inactive)
86 | Cc1ccc(Nc2nc(N)nc(CSc3nccn3C)n2)cc1 | 93% (inactive)
87 | COC(=O)c1nnn(CC(=O)Nc2c(C)cccc2C)c1N | 87% (inactive)
88 | CCc1ccc(Oc2c(C(F)(F)F)oc3c(CN4CCCC(C)C4)c(O)ccc3c2=O)cc1 (centres undefined) | 77% (inactive)
89 | Cc1ccc(C)c(S(=O)(=O)Nc2ccc3c(c2)CCCN3C(=O)c2cccs2)c1 | 47% (active)
